Source: PubChem BioAssay (EPA / NIEHS)
Results filed as inconclusive are left out. Active and inactive are the calls of the source. How the source made its calls, unless noted: active means hit-call score of the fitted dose curve at least 0.9, where 1 is the maximum; inactive means score below 0.9.

Columns and labels:
[1] = CCTE_Harrill_HTTr_Viability_MCF7: CCTE's 6-hour Cell Viability Assessment for the High-Throughput Transcriptomics (HTTr) Platform, in MCF-7 cells cultured in DMEM + 10% fetal bovine serum, Harrill Lab (AID 2284010)
Procedure, shortened: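 Read-out is propidium iodide gain of signal by high-content imaging, reflecting membrane integrity loss. Measurements are taken 6 h after dosing, eight concentrations per chemical, with DMSO serving as baseline for bidirectional curve fitting.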

[2] = CCTE_Harrill_HTTr_Apoptosis_MCF7: CCTE's 6-hour Apoptosis Assessment for the High-Throughput Transcriptomics (HTTr) Platform, in MCF-7 cells cultured in DMEM + 10% fetal bovine serum, Harrill Lab (AID 2284011)
Procedure, shortened: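 Cells are dosed with test chemicals at eight concentrations and imaged 6 hours later for caspase-3/7 activity using a green fluorogenic detection reagent. Activity is fitted in both directions against DMSO controls.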

[3] = CCTE_Harrill_HTTr_CellCount_MCF7: CCTE's Cell Proliferation Assessment for the High-Throughput Transcriptomics (HTTr) Platform, Harrill Lab (AID 2284012; active means hit-call score of the fitted dose curve at least 0.9, where 1 is the maximum;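 further: cells exposed to compound for six hours; intended direction is loss of nuclei count meaning fewer cells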)
Procedure, shortened: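 Cell count served as viability reporter: loss of Hoechst-stained nuclei, counted by high content imaging, marks decreased growth or survival. Exposure was 6 h in MCF-7 cells across eight concentrations, with DMSO as baseline.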

Structure (SMILES) | outcome [1] | outcome [2] | outcome [3]
C[C@@H](Oc1ccc(CNC(=O)c2cccnc2Oc2ccc3c(c2)OCO3)c(F)c1)C(=O)O | inactive | inactive | inactive
NNC(=O)c1ccncc1 | inactive | inactive | 
c1ccc2c(c1)-c1cccc3c1c-2cc1ccccc13 | inactive | inactive | inactive
COS(C)(=O)=O | inactive | inactive | inactive
NC(=O)N(O)[C@@H]1COc2cc(OCc3ccccc3)ccc21 | inactive | inactive | inactive
O=c1[nH]cnc2c1ncn2[C@H]1CC[C@@H](CO)O1 | inactive | inactive | 
CCCCCCCCN(C)C | inactive | inactive | inactive
OC(Cn1cncn1)(Cn1cncn1)c1ccc(F)cc1F | inactive | inactive | 
Cn1cc[nH]c1=S | inactive | inactive | inactive
NC(N)=O | inactive | inactive | inactive
CCn1nc(C)c2c1C(=O)NCC(c1ccc(O)cc1)=N2 | inactive | inactive | inactive
Cc1ccc(S(=O)(=O)NC(=O)NN2CCCCCC2)cc1 | inactive | inactive | 
CC(C)CCCCCCOC(=O)C1CCCCC1C(=O)OCCCCCCC(C)C (stereo unspecified) | inactive | inactive | 
Nc1ccn([C@@H]2O[C@H](CO)[C@@H](O)[C@@H]2O)c(=O)n1 | inactive | inactive | 
OC[C@H]1O[C@@H]2O[C@H]3[C@H](O)[C@@H](O)[C@@H](O[C@H]4[C@H](O)[C@@H](O)[C@@H](O[C@H]5[C@H](O)[C@@H](O)[C@@H](O[C@H]6[C@H](O)[C@@H](O)[C@@H](O[C@H]7[C@H](O)[C@@H](O)[C@@H](O[C@H]1[C@H](O)[C@H]2O)O[C@@H]7CO)O[C@@H]6CO)O[C@@H]5CO)O[C@@H]4CO)O[C@@H]3CO | inactive | inactive | inactive
O=C(O)CO | inactive | inactive | 
